From PubChem BioAssay AID1159580 (chemical genetic matrix, 2015)
Values joined by “and” are separate entries in the source; they are usually repeats but may differ in a detail not shown here. Equal entries are not always repeated. In all, about 5,500 compounds went through this assay and about 2,000 (36%) were called active. Inconclusive results (about 18%) are left out. Rule as the data show it: active = normalized growth mostly below about 0.91 (no sharp cut-off); inconclusive = no clear call, values can overlap the other calls; inactive = mostly above about 0.92. This is one part of the list.

Assay: chemical genetic growth profiling, strain panel (AID 1159580);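 also: tested at 20 µM; growth read once vehicle control cultures reached saturation at 30 °C; 1 = growth at the plate median or of vehicle wells; lower values mean less growth of the strain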
Conditions: S. cerevisiae deletion strains, growth OD

Measured: normalized growth

CCCc1nn(C)c2c(=O)[nH]c(-c3cc(S(=O)(=O)N4CCN(C)CC4)ccc3OCC)nc12
inactive: locus YAL013W, strain DEP1, active compounds read low 1.02 | locus YAL021C, strain ccr4, active compounds read low 0.991 | locus YAL026C, strain drs2, active compounds read low 0.988 | locus YAL030W, strain snc1, active compounds read low 0.997 | locus YBL061C, strain skt5, active compounds read low 0.989 | locus YBR009C, strain hhf1, active compounds read low 1 | locus YBR021W, strain FUR4, active compounds read low 1.05 | locus YBR023C, strain chs3, active compounds read low 0.988 | locus YBR171W, strain sec66, active compounds read low 0.99 | locus YBR229C, strain ROT2, active compounds read low 1.02 | locus YBR231C, strain swc5, active compounds read low 0.988 | locus YBR279W, strain paf1, active compounds read low 0.985 | locus YCL011C, strain gbp2, active compounds read low 0.987 | locus YCL016C, strain dcc1, active compounds read low 0.994 | locus YCL029C, strain bik1, active compounds read low 0.993 | locus YCL061C, strain MRC1, active compounds read low 0.981 | locus YCL069W, strain vba3, active compounds read low 0.992 | locus YCR088W, strain abp1, active compounds read low 0.983 | locus YDL005C, strain med2, active compounds read low 0.987 | locus YDL035C, strain GPR1, active compounds read low 1.03 | locus YDL040C, strain nat1, active compounds read low 0.991 | locus YDL074C, strain BRE1, active compounds read low 1.07 | locus YDL101C, strain DUN1, active compounds read low 1.02 | locus YDL134C, strain PPH21, active compounds read low 1.03 | locus YDL185W, strain tfp1, active compounds read low 1 | locus YDL192W, strain arf1, active compounds read low 0.989 | locus YDR001C, strain nth1, active compounds read low 0.989 | locus YDR069C, strain doa4, active compounds read low 0.991 | locus YDR101C, strain arx1, active compounds read low 0.991 | locus YDR137W, strain rgp1, active compounds read low 0.986 | locus YDR150W, strain NUM1, active compounds read low 1.02 | locus YDR159W, strain sac3, active compounds read low 1 | locus YDR162C, strain NBP2, active compounds read low 1.01 | locus YDR195W, strain ref2 0.978 | locus YDR297W, strain sur2, active compounds read low 0.991 | locus YDR318W, strain mcm21, active compounds read low 1 | locus YDR334W, strain swr1, active compounds read low 0.989 | locus YDR335W, strain msn5, active compounds read low 0.993 | locus YDR388W, active compounds read low 0.962 | locus YDR392W, strain spt3, active compounds read low 0.989 | locus YDR502C, strain sam2, active compounds read low 0.99 | locus YEL003W, strain gim4, active compounds read low 0.995 | locus YEL037C, strain rad23, active compounds read low 0.992 | locus YEL061C, strain CIN8 (second series), active compounds read low 0.988 | locus YEL061C, strain CIN8, active compounds read low 1.02 | locus YER015W, strain faa2, active compounds read low 0.994 | locus YER016W, strain bim1, active compounds read low 0.988 | locus YER110C, active compounds read low 0.974 | locus YER111C, strain swi4, active compounds read low 0.989 | locus YER155C, strain BEM2 (second series), active compounds read low 0.987 | locus YER155C, strain BEM2, active compounds read low 1.01 | locus YER167W, strain BCK2, active compounds read low 1.03 | locus YFR010W, strain ubp6, active compounds read low 0.98 | locus YGL078C, strain dbp3, active compounds read low 0.985 | locus YGL086W, strain mad1, active compounds read low 0.992 | locus YGL167C, strain pmr1, active compounds read low 1 | locus YGL173C, strain kem1, active compounds read low 0.983 | locus YGL227W, strain vid30, active compounds read low 0.988 | locus YGL240W, strain doc1, active compounds read low 1 | locus YGL248W, strain PDE1, active compounds read low 1.02 | locus YGL253W, strain hxk2, active compounds read low 0.995 | locus YGR078C, strain PAC10, active compounds read low 1.04 | locus YGR135W, strain pre9, active compounds read low 0.995 | locus YGR229C, strain SMI1, active compounds read low 1.03 | locus YGR252W, strain gcn5, active compounds read low 0.953 | locus YHR013C, strain ard1, active compounds read low 0.956 | locus YHR027C, strain rpn1, active compounds read low 0.992 | locus YHR030C, strain SLT2, active compounds read low 1.02 and 1.03 | locus YHR079C, strain IRE1 (second series), active compounds read low 0.991 | locus YHR079C, strain IRE1, active compounds read low 1.05 | locus YHR094C, strain hxt1, active compounds read low 0.995 | locus YHR129C, strain ARP1, active compounds read low 1.02 | locus YHR142W, strain chs7, active compounds read low 0.99 | locus YHR200W, strain rpn10, active compounds read low 1 | locus YIL066C, strain RNR3, active compounds read low 1.03 | locus YIL073C, strain SPO22, active compounds read low 1.06 | locus YIL125W, strain kgd1, active compounds read low 0.994 | locus YIR030C, strain dcg1, active compounds read low 0.997 | locus YJL092W, strain hpr5, active compounds read low 0.99 | locus YJL095W, strain BCK1 (second series), active compounds read low 0.986 | locus YJL095W, strain BCK1, active compounds read low 1.04 and 1.01 | locus YJL115W, strain asf1, active compounds read low 0.993 | locus YJL129C, strain trk1, active compounds read low 0.995 | locus YJL134W, strain LCB3, active compounds read low 1.01 | locus YJL154C, strain vps35, active compounds read low 0.988 | locus YJL164C, strain tpk1, active compounds read low 0.999 | locus YJL166W, strain qcr8, active compounds read low 0.991 | locus YJL168C, strain set2, active compounds read low 0.995 | locus YJL187C, strain SWE1 (second series), active compounds read low 1.02 | locus YJL187C, strain SWE1, active compounds read low 0.991 | locus YJR043C, strain POL32, active compounds read low 1.04 | locus YJR066W, strain TOR1, active compounds read low 0.981
